Sampled rows, rich in hits. Any-hit rate of the full collection: about 9.2%.
HttQ103 aggreg: qHTS Multiplex Assay to Identify Dual Action Probes in a Cell Model of Huntington: Aggregate Formation (GFP); PC12 HttQ103-GFP aggregates, Acumen cytometry, 40 h; Potency, µM (titrated, usually from 46.1 µM), usual class: inhibitors; 220,000 tested, 1.1% active; AID 1688, 2009; active = well fitted curve in the direction sought with a large enough effect; inconclusive = small, poorly fitted or top-dose-only effect, or another doubt; inactive = no such curve, though single readings can be large; an effect the other way counts as inactive or inconclusive; note: nearly all actives have a fitted effect of over 60% in size
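Quantitative HTS on tebufenozide-induced (100 nM) PC12 cells stably expressing polyQ103 Huntingtin exon 1–GFP. Reduction of bright GFP aggregates, detected by laser scanning cytometry after lysis, identified actives across the titration.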
HTT cytoprotect: qHTS Multiplex Assay to Identify Dual Action Probes in a Cell Model of Huntington: Cytoprotection (ATP); Potency, µM (series often up to 56.4 µM), actives largely listed as activators; 230,000 tested, 0.14% active; PC12 HTT-Q103 induced, cytoprotection, ATP luminescence, 40 h; active = well fitted curve in the direction sought with a large enough effect; inconclusive = small, poorly fitted or top-dose-only effect, or another doubt; inactive = no such curve, though single readings can be large; an effect the other way counts as inactive or inconclusive; note: nearly all actives have a fitted effect of over 45% in size
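Quantitative HTS on tebufenozide-induced (100 nM) PC12 cells expressing HTTQ103 exon 1–GFP; compounds tested as a concentration series; survival measured via cellular ATP.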
JMJD2E inh: qHTS Assay for Inhibitors of Human Jumonji Domain Containing 2E (JMJD2E) | AID 2147, 2009 | 230,000 tested, 1.6% active | JMJD2E catalytic domain, FDH-coupled NADH fluorescence (FDH is formaldehyde dehydrogenase) | Lysine-specific demethylase 4E (Homo sapiens), B2RXH2 | Potency, µM (doses to about 57.1 µM), most hits filed as inhibitors; note: nearly all actives have a fitted effect of over 50% in size
Target sequence (B2RXH2 1-337 limits assumed): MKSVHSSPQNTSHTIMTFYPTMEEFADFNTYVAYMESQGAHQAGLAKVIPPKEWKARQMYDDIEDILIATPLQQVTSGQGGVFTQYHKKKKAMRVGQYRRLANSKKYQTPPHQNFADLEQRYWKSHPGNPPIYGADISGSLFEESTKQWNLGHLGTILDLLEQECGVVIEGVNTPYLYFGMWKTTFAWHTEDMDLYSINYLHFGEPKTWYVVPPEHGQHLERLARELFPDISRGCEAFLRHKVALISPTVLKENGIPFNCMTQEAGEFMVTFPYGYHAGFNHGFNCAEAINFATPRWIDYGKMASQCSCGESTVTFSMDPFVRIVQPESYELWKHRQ
LMNA splice mod: qHTS Assay for Modulators of Lamin A Splicing. 200,000 tested, 0.01% active. HeLa LMNA splicing GFP/RFP minigene ratio, 48 h. AID 1487, 2009. Potency, µM (series often up to 46.1 µM), hits mostly inhibitors; active = well fitted inhibition curve with a large enough effect in the signal ratio, with a control signal flat, not every such curve was filed as active; inconclusive = small, poorly fitted or top-dose-only effect, or effect the other way, or a change in a side signal; the % refers to the signal ratio
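S3 HeLa stable clones carrying a lamin A-EGFP splicing minigene plus DsRed2 were seeded at 600 cells/well in Opti-MEM with 2% FBS, pin-dosed and incubated 48 h at 37°C. Acumen cytometry (488 nm) gave the GFP/RFP total-intensity ratio.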
ALDH1A1 inh: qHTS Assay for Inhibitors of Aldehyde Dehydrogenase 1 (ALDH1A1); Potency, µM (doses to about 75.3 µM), usual class: inhibitors; Aldehyde dehydrogenase 1A1 (Homo sapiens), P00352; 220,000 tested, 7.3% active; Purified ALDH1A1, NADH fluorescence, propionaldehyde substrate
HPGD inh: qHTS Assay for Inhibitors of HPGD (15-Hydroxyprostaglandin Dehydrogenase); 15-hydroxyprostaglandin dehydrogenase [NAD(+)] (Homo sapiens), P15428; purified HPGD, NADH fluorescence kinetic, PGE2 substrate; Potency, µM, hits mostly inhibitors; 150,000 tested, 4.3% active; AID 894, 2007
Target sequence (P15428 whole entry, looked up): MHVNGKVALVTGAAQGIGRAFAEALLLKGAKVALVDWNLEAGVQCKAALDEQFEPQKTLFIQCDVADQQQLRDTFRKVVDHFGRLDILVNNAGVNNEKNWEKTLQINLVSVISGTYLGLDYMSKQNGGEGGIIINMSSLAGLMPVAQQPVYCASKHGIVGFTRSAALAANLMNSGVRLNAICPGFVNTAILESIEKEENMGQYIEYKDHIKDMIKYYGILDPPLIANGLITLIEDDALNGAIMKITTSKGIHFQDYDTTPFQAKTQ
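NADH formation kinetics: reaction with 30 uM PGE2 and 1 mM NAD+ (final), 20 nM enzyme, Tris-HCl pH 8 with Tween 20, after 15 min compound preincubation at room temperature. Fluorescence change, last versus first of five reads.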
Hits are given with their value; n = inactive; u = inconclusive; x = not tested or not shown; ! = not confirmed by another sample; [ ] = remark or other dose. Unless noted, calls come from the whole dose curve; as a rule, active = well fitted inhibition curve with a large enough effect (not every such curve was filed as active); inconclusive = small, poorly fitted or top-dose-only effect, or another doubt; inactive = no such curve, though single readings can be large or run the other way.

SMILES	HttQ103 aggreg	HTT cytoprotect	JMJD2E inh	LMNA splice mod	ALDH1A1 inh	HPGD inh
Cc1c(CCO)c(=O)n(-c2ccccc2)n1S(=O)(=O)c1ccc(Cl)cc1	n	n	n	n	n	n
O=c1c2ccccc2nc2n1CCC2	n	n	8.9µM	n[0.0737 µM]	u	n
CCNc1nc(NCC)n2c(SCc3ccc(F)cc3)nnc2n1	2.51µM	n[10 µM]	n	n	n	n
CCc1cccc(NC(=O)CN2C=NS(=O)(=O)c3ccccc32)c1	x	x	x	n	x	x
CCN(CC)S(=O)(=O)c1cccc(C(=O)N/N=C(\C)c2ccc(O)cc2O)c1	3.98µM	n	25.1µM	u	u	x
O=C(Nc1ccon1)c1ccc2c(c1)OCO2	u	n[10 µM]	u	n	n	18µM
O=C(O)c1ccccc1CSc1nc2ccccc2o1	n	n	n	n	n	n
COc1ccc(-c2c(-c3ccc(OCC(=O)NN)cc3O)n[nH]c2C(F)(F)F)cc1	n	n[10 µM]	n	n	13µM	n
O=C(O)CCN1C(=O)C(=C2CCCCCC2)SC1=S	n	n[0.074 µM]	u	n	u	n
COc1cccc(CNC(=O)c2ccc(S(=O)(=O)N3CCCC3)cc2)c1	n	n	n	n	13µM	n
COc1ccc(C(=O)CC2(O)C(=O)Nc3c(C)cccc32)c(OC)c1OC (stereo not given)	x	x	x	n	x	x
COc1ccccc1OCCN(C#N)c1nc(N(C)C)nc(N(C)C)n1	n	n	n	x	u	x
CC(=O)OC[C@@H]1O[C@@H](O/N=C2/C[C@@H](O)[C@@H](O)[C@@H]3[C@H]4C(=O)N(c5ccc(F)cc5F)C(=O)[C@@H]4CC[C@@H]23)[C@H](OC(C)=O)[C@H](OC(C)=O)[C@@H]1OC(C)=O	x	n[10 µM]	x	x	n[13.5 µM]	x
CCCCN(CCCC)S(=O)(=O)c1ccc(NC(=O)c2cccs2)cc1	12.6µM	n[10 µM]	n	u	n	n
CN(C)c1ccc(C(CNC(=O)c2ccc(C(C)(C)C)cc2)N2CCCC2)cc1 (stereo not given)	x	x	x	n	x	x
COc1cc2[nH]c(=S)n(Cc3cccs3)c(=O)c2cc1OC	n	n	n	u	1.1µM	x
CC(=O)c1cccc(NC(=S)NC2CCCCC2)c1	n	n[10 µM]	n	u	n	n
COc1cccc(-c2ccc(SCC(=O)c3ccccc3)nn2)c1	n[9.22 µM]	n[10 µM]	n	n	u	x
Cc1cccc(/C(N)=N/OC(=O)c2cccs2)c1	n	n	n	n[0.0737 µM]	n	20µM
c1ccc(Cn2nnc3c(N4CCCCCC4)ncnc32)cc1	n	n[10 µM]	n	u	u	32µM
CCCCCCN(C(=O)CCCCCN1C(=O)NC(c2ccc(-c3ccccc3)cc2)C(C(=O)OCc2ccccc2)=C1C)C(C(=O)NCCCC)c1ccccc1 (stereo not given)	u	n[10 µM]	n	x	n	n
Cn1c(=O)n(C)c2cc(NS(=O)(=O)c3ccc(Br)s3)ccc21	n	n[10 µM]	n	n	n	x
O=C(NCCCN1CCCC1=O)c1ccc2c(=O)n(Cc3ccco3)c(=S)[nH]c2c1	n	n[10 µM]	n	n	13µM	n
C(=N\Nc1nc(N2CCCC2)nc(N2CCCC2)n1)/c1ccncc1	n	n	n	u	n	x
COc1ccc(C2C(C#N)=C(N)OC(C(C)(C)C)=C2C#N)cc1OC (stereo not given)	u	n	u	n	u	u
SMILES	HttQ103 aggreg	HTT cytoprotect	JMJD2E inh	LMNA splice mod	ALDH1A1 inh	HPGD inh
CCN(CC)S(=O)(=O)c1ccc2c(c1)c(=O)c(C(=O)NCCCN(C)c1ccccc1)cn2C	n	n	n	n	n	n
O=[N+]([O-])c1cccc(C(=S)N2CCN(c3ccccc3F)CC2)c1	n	x	n	u	22.4µM	x
CC(C)(C)c1ccc(S(=O)(=O)/C=C/C#N)cc1	x	x	n	u	0.11µM	10µM
COc1ccc(Nc2nnc(SCC(=O)c3cc(C)n(CC4CCCO4)c3C)s2)cc1 (stereo not given)	n	n	n	u	6.3µM	n
c1cncc(-c2nn3c(Cn4nnc5ccccc54)nnc3s2)c1	n	n[0.074 µM]	u	u	7.1µM	13µM
COc1ccc(-c2c(C)c3ccc(OCC(C)=O)cc3oc2=O)cc1	u	n	u	u	u	x
CCOC(=O)CC1=C(C(=O)OCC)C(c2cccs2)C(C#N)=C(N)O1 (stereo not given)	n	n	u	n	n	n
CCOc1ccc(-c2c(=O)n(OCc3ccc([N+](=O)[O-])cc3)c3ccccc3[n+]2[O-])cc1	n	n[10 µM]	n	u	20µM	n
CO[C@@H]1COC(=O)C/C=C\[C@@H](C)[C@@H]2C=C[C@H](O)[C@@H](COC(=O)CCC[C@H]1C)O2	x	n[10 µM]	x	x	n[13.5 µM]	x
O=C(N/N=C\C=C\c1ccco1)c1cc(-c2ccc3ccccc3c2)n[nH]1	n	n[10 µM]	n	u	n	31.6µM
COc1ccc(S(=O)(=O)Cc2ccc(C(=O)N3CCN(c4cc(Cl)ccc4C)CC3)o2)cc1	17.8µM	n	n	n	n	n
Cc1ccc(S(=O)(=O)N2CCC(C(=O)OCc3ccc([N+](=O)[O-])cc3)CC2)cc1	n	x	n	n	n	n
Cc1ccc(S(=O)(=O)NNC(=S)NC(=O)c2ccc([N+](=O)[O-])cc2)cc1	n	n[10 µM]	n	n	18µM	28µM
O=S(=O)(Nc1ccc(Cc2ccncc2)cc1)N1CCCC1	n	n	n	n	n	25µM
Cn1c(=O)c(-c2cc(F)cc(F)c2)nc2cnc(Nc3ccccc3)nc21	x	n	x	n	n	x
CC(=O)N[C@@H](Cc1c[nH]c2ccccc12)C(=O)OCC(=O)Nc1ccc(Cl)c(S(=O)(=O)N(C)C)c1	n	n	n	n	u	x
Cc1ccc(C)c(CSc2nnc(-c3ccccn3)n2N)c1	u	n	n	n	10µM	16µM
COc1ccc(NC2c3ccccc3C(=O)N2Cc2ccc3c(c2)OCO3)cc1 (stereo not given)	n[9.22 µM]	n[10 µM]	n	x	x	x
CCC(CC)C(=O)NC1CC(=O)N(c2ccc3c(c2)OCCO3)C1 (stereo not given)	x	x	x	n	x	x
O=C(NCCc1ccc(Cl)cc1)C1CCN(S(=O)(=O)N2CCCC2)CC1	n	n	n	n	3.2µM	n
COc1ccccc1Cn1c(CNS(=O)(=O)c2ccc3c(c2)CCCC3)nc2cccnc21	x	x	x	n	x	x
O=C(CCn1nc(-c2ccccc2)c2ccccc2c1=O)NCC1CCCO1 (stereo not given)	n	n	n	u	u	28µM
COc1ccc(CNC(=O)C2CCC(CNc3c(N4CCC(C)CC4)c(=O)c3=O)CC2)cc1 (stereo not given)	n[9.22 µM]	n[10 µM]	n	x	x	x
CC(C)=CCC/C(C)=C/CC/C(C)=C/CC/C(C)=C/CC1=C(C)C(=O)c2ccccc2C1=O	n[9.22 µM]	n[10 µM]	n	n	x	x
Cc1ccc(NC(=O)Cn2cc(S(=O)(=O)N3CCCC3)c(S(=O)(=O)N3CCCC3)c2)cc1C	x	x	x	n	x	x
CC(=O)Nc1ccc(S(=O)(=O)Nc2ccc(S(=O)(=O)N3CCCCCC3)cc2)cc1	n	n[0.074 µM]	n	n	3.98µM	n
O=C(/C=C/c1ccc(F)cc1)NC(=S)NNC(=O)c1cnccn1	n[9.22 µM]	n[10 µM]	u	x	x	x
N#C/C(=C\c1ccc(-c2ccc(C(=O)O)cc2)o1)C(=O)NCC1CCCO1 (stereo not given)	n	n[10 µM]	u	n	u	u

Source: PubChem BioAssay
